Measured values from PubChem BioAssay (NCATS).
Inconclusive results are not listed. Calls of active or inactive are those of the source. The call rests on the fitted dose curve; in most records, active means well fitted inhibition curve with a large enough effect; inconclusive means small, poorly fitted or top-dose-only effect; inactive means no such curve, though single readings can be large or run the other way.

Target: Nuclear receptor ROR-gamma (Homo sapiens) (UniProt P51449)
Assay: qHTS assay for small molecule antagonists of the retinoid-related orphan receptor gamma (ROR-gamma) signaling pathway (AID 651802); further: nearly all actives have a fitted effect of over 60% in size
Details: ROR-gamma antagonist cell reporter assay; series mostly up to 92.2 µM; activity change, negative = inhibition: at the top concentration
Source text: National Center for Advancing Translational Sciences [NCATS]
NIH Chemical Genomics Center [NCGC]
National Institutes of Environmental Health Sciences [NIEHS]
National Toxicology Program [NTP]
Nuclear steroid hormone receptors are involved in many biological processes including inflammatory responses, cell proliferation, and apoptosis. Environmental factors or compounds disrupting these nuclear receptor pathways and gene expression may promote susceptibility to immunotoxicants and autoimmune diseases. One important group of these expression factors are the retinoid-related orphan receptors. To assess compounds that may interfere with the retinoid-related orphan receptor gamma (ROR-gamma) transcription factor, a cell-based luciferase assay was used.
The CHO cell-based assay utilizes a TET-inducible ROR expression factor and ROR response element-LUC reporter gene. Reporter activity was induced using doxycycline and measured after 16hr incubation. Luminescence was read using Viewlux (PerkinElmer), where a decrease in reporter activity would show a decrease in luminescence.
1,000 cells in 4 uL/well were dispensed into white wall/solid bottom 1536-well plates using a Multidrop Combi (Thermo Scientific) dispenser. Following transfer of 23 nL compound or DMSO vehicle by a pin tool, the plates were treated with 1 ul doxycycline to induce reporter gene activity. After 16hr incubation at 37C and 5% CO2, 5uL one-glo (promega) was added to each plate and following 30 min incubation at room temperature, luminescence was quantified on a ViewLux (PerkinElmer) plate reader.
On the % scale 0 is the no-effect control and ±100 the full control effect.

Nuclear receptor ROR-gamma (Homo sapiens), sequence (P51449 whole entry, looked up): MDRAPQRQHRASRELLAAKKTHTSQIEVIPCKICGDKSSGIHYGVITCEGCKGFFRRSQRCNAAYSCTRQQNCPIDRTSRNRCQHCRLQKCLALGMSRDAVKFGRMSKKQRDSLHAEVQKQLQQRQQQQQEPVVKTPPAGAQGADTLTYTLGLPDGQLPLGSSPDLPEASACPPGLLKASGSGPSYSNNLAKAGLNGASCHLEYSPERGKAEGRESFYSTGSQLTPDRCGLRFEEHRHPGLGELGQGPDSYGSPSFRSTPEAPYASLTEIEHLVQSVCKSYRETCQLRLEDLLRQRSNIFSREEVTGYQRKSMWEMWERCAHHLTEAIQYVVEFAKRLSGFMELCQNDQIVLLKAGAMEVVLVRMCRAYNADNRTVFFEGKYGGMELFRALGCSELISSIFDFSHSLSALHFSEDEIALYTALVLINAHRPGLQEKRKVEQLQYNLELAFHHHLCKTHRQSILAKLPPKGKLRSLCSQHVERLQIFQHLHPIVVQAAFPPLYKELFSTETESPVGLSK

Structure (SMILES) | activity change, negative = inhibition
c1ccc2c(c1)Oc1ccccc1S2 | -2.84% (inactive)
CCOCC(=O)O | 3.37% (inactive)
OC1CCCC1 | -0.37% (inactive)
c1ccc2n[nH]nc2c1 | -4.77% (inactive)
CC(=O)CCc1ccccc1 | 11% (inactive)
CC1CCC2CC1C2(C)C (stereo not given) | 5.09% (inactive)
O=Cc1ccc(C(=O)O)cc1 | -1.95% (inactive)
Nc1cccc(N)c1 | 38.5% (inactive)
C=Cc1ccccn1 | -13.3% (inactive)
CCCCCCCCC | 15.7% (inactive)
CC(C)(c1cc(Br)c(OCC(Br)CBr)c(Br)c1)c1cc(Br)c(OCC(Br)CBr)c(Br)c1 (stereo not given) | -7.53% (inactive)
Nc1cccc(C(F)(F)F)c1 | -1.2% (inactive)
O=C(O)CN(CC(=O)O)CC(=O)O | -7.17% (inactive)
O=[N+]([O-])c1ccc(Cl)cc1Cl | 20.7% (inactive)
CCCCC(CC)CO (stereo not given) | 5.64% (inactive)
C1CCCC1 | 1.29% (inactive)
CCc1ccccc1 | 0.434% (inactive)
CC(=O)C1(C)CC2=C(CCCC2(C)C)CC1C (stereo not given) | 42.4% (inactive)
Cc1c(N)cccc1[N+](=O)[O-] | -5.97% (inactive)
N#CCc1ccccc1[N+](=O)[O-] | 5.12% (inactive)

Structure (SMILES) | activity change, negative = inhibition
CC/C(C)=N/O | 27% (inactive)
O=C1CCCCC1 | -2.17% (inactive)
C/C(C=O)=C/c1ccccc1 | -23.1% (inactive)
Cc1ccc2cccnc2c1 | 2.53% (inactive)
NS(=O)(=O)O | 19.4% (inactive)
CC(C)=C1CCC(C)CC1=O (stereo not given) | 2.77% (inactive)
CCCCC(CC)CNCC(CC)CCCC (stereo not given) | 0% (inactive)
Cc1nc2ccc(Cl)cc2[nH]1 | -15.6% (inactive)
CCCCCCC(=O)O | -4.24% (inactive)
CCCCCCCCCCCCC1CO1 (stereo not given) | 34.6% (inactive)
O=C(O)c1c(Cl)cccc1Cl | -4.83% (inactive)
CCCCOCCOCCOCCCC | 0.151% (inactive)
S=C([S-])NCCNC(=S)[S-].[Zn+2] | 20.2% (inactive)
CCCCCCO | 17.2% (inactive)
CC(C)N=C=NC(C)C | 16.4% (inactive)
Nc1cc([N+](=O)[O-])ccc1C(=O)O | 20.3% (inactive)
c1ccc2[nH]cnc2c1 | 24.2% (inactive)
CCC=O | -4.47% (inactive)
Nc1cc(Cl)c([N+](=O)[O-])cc1O | -0.238% (inactive)
C=CCCC | 22.5% (inactive)
